Laboratory results: PubChem BioAssay (NCATS)
Several values for one entry are separate records, joined by “and”; a condition that tells them apart may be missing. Equal entries are not always repeated. Results filed as inconclusive are left out. Activity calls are given as the source filed them. Unless noted, calls follow the shape of the dose curve; as a rule, active = well fitted curve in the direction sought with a large enough effect; inconclusive = small, poorly fitted or top-dose-only effect, or another doubt; inactive = no such curve, though single readings can be large; an effect the other way counts as inactive or inconclusive.

Experiments:
[1] = target: Arylsulfatase A (Homo sapiens) (UniProt P15289); experiment: qHTS screen for enhancers of Arylsulfatase A (ASA1): LOPAC Validation Assay (AID 720538)
In short: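 First, ASA-I179S fibroblasts from an MLD patient adhered for 6 hrs. Next, compounds were added for 48h. Then pNCS substrate (0.5mM final) with lysis buffer reacted 14h at room temperature before NaOH stop and fluorescence measurement.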

[2] = qHTS for compounds that reverse cellular toxicity of Amyloid beta (A-beta) peptide in yeast: LOPAC Validation Assay (AID 720559);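 also: plate controls were DMSO for no effect and equimolar ferric chloride plus clioquinol rescue for full effect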
In short: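 Activity is expressed relative to DMSO and an equimolar ferric chloride/clioquinol mix. Compounds were pinned into medium with A-beta-expressing yeast, grown 48 hr at 30 C, then read by absorbance at 600 nm.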

[3] = qHTS for Activators of Parkin Expression: LOPAC Validation Assay (NLuc Reporter) (AID 720572;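 also: 0% = DMSO and 100% = positive control compound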)
In short: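 Neuronal cells with a Parkin promoter-driven FLuc/NLuc coincidence reporter were treated 24 h at 37 C in 7-point dose response (LOPAC). NLuc luminescence read after FLuc; signals normalized to DMSO and positive control (100%).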

[4] = qHTS for Activators of Parkin Expression: LOPAC Validation Assay (FLuc Reporter) (AID 720573;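 also: 0% = DMSO and 100% = positive control compounds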)
In short: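 A neuronal cell line harbouring FLuc and NLuc reporters behind the Parkin promoter was exposed to compounds for 24 h. Firefly luciferase signal, measured after 10 min with detection reagent, was scaled to DMSO and positive-control wells.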

[5] = target: T1, Hexokinase-4 (Homo sapiens) + Glucokinase regulatory protein (Homo sapiens) (UniProt P35557+Q14397); experiment: qHTS assay for inhibitors of recombinant human GCK-GKRP interaction: Diaphorase-coupled assay (AID 743205)
In short: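 Inhibitors of the GCK–GKRP complex relieve GKRP suppression of GCK, detected through a G6PDH–diaphorase cascade reducing resazurin. Human GST-GCK and FLAG-GKRP are used at 10 nM with 5 mM glucose and 0.4 mM ATP.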

[6] = target: T1, Hexokinase-4 (Homo sapiens) + Glucokinase regulatory protein (Homo sapiens); experiment: qHTS assay for inhibitors of recombinant human GCK-GKRP interaction: ADP-Glo assay (AID 743206);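 also: plate controls were DMSO plus enzyme for no effect and no enzyme for full effect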
In short: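 GST-GCK and FLAG-GKRP (15 nM each in the dispensed mix, with 2 uM S6P) react with 0.4 mM ATP and 5 mM glucose (final) in Hepes pH 7.6 for 60 min at room temperature. ADP is measured by ADP-Glo luminescence.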

[7] = target: T1, Hexokinase-4 (Homo sapiens) + Glucokinase regulatory protein (Homo sapiens); experiment: qHTS assay for inhibitors of recombinant human GCK-GKRP interaction: HTRF assay (AID 743207);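 also: 0% = DMSO with GCK present and -100% = DMSO wells lacking GCK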
In short: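 Steps: dispense GCK–GKRP complex (5 nM each, GST- and FLAG-tagged) with 2 uM S6P; pin in compounds; add XL665/Eu-cryptate-labelled antibodies; incubate 60 min at room temperature; read time-resolved FRET at 665 and 615 nm.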

[8] = qHTS assay for small molecule disruptors of the mitochondrial membrane potential - 1 hr assay (AID 651754; calls by dose curve; also: % is scaled to controls: 0 for no effect and ±100 for the full control effect; nearly all actives have a fitted effect of over 35% in size)
In short: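 HepG2 cells, attached overnight, were exposed to compound for 1 hr at 37C, then stained 30 min with a potentiometric dye. Ratio of red aggregate (590nm) to green monomer (535nm) fluorescence reports membrane potential; collapse shifts signal toward green.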

[9] = qHTS assay for small molecule disruptors of the mitochondrial membrane potential - 5 hr assay (AID 651755; calls by dose curve; also: % is scaled to controls: 0 for no effect and ±100 for the full control effect; nearly all actives have a fitted effect of over 40% in size)
In short: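 HepG2 cells (2,000/well), attached overnight, exposed to compound 5 hr at 37C, then Mito-MPS dye 30 min. Fluorescence read for monomers (490/535 nm) and aggregates (540/590 nm).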

[10] = target: Tumor necrosis factor (Homo sapiens) (UniProt P01375); experiment: qHTS assay to identify small molecules that stimulate Tumor Necrosis Factor-alpha (TNF-alpha) secretion (AID 651757; active = well fitted curve in the direction sought with a large enough effect in the signal ratio; the % refers to the signal ratio; also: 0% is about no effect)
In short: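 THP-1 cells (3000/well) exposed to compounds 17 hrs at 37 C. Secreted TNF-alpha detected by HTRF with cryptate- and XL665-labeled anti-TNF-alpha antibodies after 3 hr at room temperature.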

[11] = qHTS assay for environmental chemicals that activate the Aryl hydrocarbon Receptor (AhR) signaling pathway (AID 651777); conditions: 1A2-DRE human hepatoma cells, luciferase, 24 h; activation: active compounds read high; also: % of control where 0% means no effect; nearly all actives have a fitted effect of over 15% in size
In short: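 Measured luciferase activity, read 30 min after One-Glo addition at room temperature, from human hepatoma cells bearing a dioxin response element–CYP1A2 promoter reporter and exposed to compound for 24 hr at 37 C.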

[12] = target: Peroxisome proliferator-activated receptor alpha (Homo sapiens) (UniProt Q07869); experiment: qHTS assay for small molecule agonists of the peroxisome proliferator-activated receptor alpha (PPARalpha) signaling pathway (AID 651778); conditions: PathHunter PPARalpha complementation, chemiluminescence, 6 h; active compounds read high; also: % of control where 0% means no effect
In short: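 Enzyme-fragment complementation assay in which ligand-bound PPARalpha translocates and forms an active enzyme that generates chemiluminescence. Cells were plated overnight, exposed to compound for 6 hr at 37 C, and then given detection reagent for 60 min at room temperature.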

[13] = target: Nuclear receptor ROR-gamma (Homo sapiens) (UniProt P51449); experiment: qHTS assay for small molecule antagonists of the retinoid-related orphan receptor gamma (ROR-gamma) signaling pathway (AID 651802);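 also: luciferase reporter luminescence driven by ROR response element; series mostly up to about 92 µM; % is scaled to controls: 0 for no effect and ±100 for the full control effect; nearly all actives have a fitted effect of over 60% in size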
In short: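 CHO cells with TET-inducible ROR-gamma and RORE-luciferase reporter, dosed then doxycycline-induced. After 16 h at 37C, One-Glo luminescence read; decreased signal indicates antagonism.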

[14] = qHTS assay for small molecule agonists of the antioxidant response element (ARE) signaling pathway measured by Nrf2-dependant transcriptional activity (AID 720636; active = well fitted curve in the direction sought with a large enough effect in the repeat runs; an effect the other way counts as inactive or inconclusive;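 also: HepG2 cells with an ARE-driven luciferase reporter; % of control where 0% means no effect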)
In short: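 In HepG2 cells engineered with an Nrf2-responsive luciferase gene, ARE induction was quantified as luminescence after 16 hr compound treatment at 37 C.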

[15] = qHTS assay for small molecule antagonists of the retinoid-related orphan receptor gamma (ROR-gamma) signaling pathway - cell viability counter screen (AID 720652; active = well fitted curve in the direction sought with a large enough effect in the repeat runs; an effect the other way counts as inactive or inconclusive;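 also: series mostly up to about 92 µM; compound exposure lasted 16 hr before ATP read; % is scaled to controls: 0 for no effect and ±100 for the full control effect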)
In short: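 CHO cells carrying TET-inducible ROR and RORE-luciferase reporter, plated 5 hr, then dosed with compound plus doxycycline. After 16 hr at 37 C, viability read as intracellular ATP by CellTiter-Glo luminescence.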

[16] = qHTS assay for small molecule agonists of the antioxidant response element (ARE) signaling pathway measured by Nrf2-dependant transcriptional activity - cell viability counter screen (AID 720653; active = well fitted curve in the direction sought with a large enough effect in the repeat runs; an effect the other way counts as inactive or inconclusive; also: % is scaled to controls: 0 for no effect and ±100 for the full control effect); conditions: ARE-bla HepG2 viability, CellTiter-Glo ATP luminescence, 16 h; max response: active compounds read low
In short: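 ARE-bla HepG2 cells treated with compounds for 16 h at 37C; this counter screen measures viability as intracellular ATP by CellTiter-Glo luminescence after 30 min at room temperature.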

[17] = qHTS Assay for Identifying Gametocytocidal Compounds (AID 743244);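 also: % is scaled to controls: 0 for no effect and ±100 for the full control effect; actives lower the fluorescent signal which means gametocytes are killed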; conditions: P. falciparum 3D7 stage III-V gametocytes, alamarBlue, 72 h; max response: active compounds read low
In short: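 Viability read-out was resazurin reduction (alamarBlue, 24 h) measured at Ex 525/Em 598 nm. Beforehand, late-stage (III-V) 3D7 P. falciparum gametocytes at 20,000 cells/well were incubated with compound 72 h at 37C under 5% CO2.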

T1 sequence (P35557 whole entry, looked up): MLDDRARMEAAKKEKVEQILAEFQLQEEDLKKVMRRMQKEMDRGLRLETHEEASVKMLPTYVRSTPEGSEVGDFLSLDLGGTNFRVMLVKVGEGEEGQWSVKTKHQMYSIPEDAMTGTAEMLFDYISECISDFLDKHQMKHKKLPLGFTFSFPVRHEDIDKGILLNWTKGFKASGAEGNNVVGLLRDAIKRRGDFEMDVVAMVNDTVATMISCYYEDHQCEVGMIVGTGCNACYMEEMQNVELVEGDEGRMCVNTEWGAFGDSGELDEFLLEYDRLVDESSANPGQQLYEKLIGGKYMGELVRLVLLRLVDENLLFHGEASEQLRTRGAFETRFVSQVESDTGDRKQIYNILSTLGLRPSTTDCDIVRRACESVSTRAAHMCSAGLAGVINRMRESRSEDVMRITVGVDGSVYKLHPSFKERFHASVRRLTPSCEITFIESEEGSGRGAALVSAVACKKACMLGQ
T1 sequence (Q14397 whole entry, looked up): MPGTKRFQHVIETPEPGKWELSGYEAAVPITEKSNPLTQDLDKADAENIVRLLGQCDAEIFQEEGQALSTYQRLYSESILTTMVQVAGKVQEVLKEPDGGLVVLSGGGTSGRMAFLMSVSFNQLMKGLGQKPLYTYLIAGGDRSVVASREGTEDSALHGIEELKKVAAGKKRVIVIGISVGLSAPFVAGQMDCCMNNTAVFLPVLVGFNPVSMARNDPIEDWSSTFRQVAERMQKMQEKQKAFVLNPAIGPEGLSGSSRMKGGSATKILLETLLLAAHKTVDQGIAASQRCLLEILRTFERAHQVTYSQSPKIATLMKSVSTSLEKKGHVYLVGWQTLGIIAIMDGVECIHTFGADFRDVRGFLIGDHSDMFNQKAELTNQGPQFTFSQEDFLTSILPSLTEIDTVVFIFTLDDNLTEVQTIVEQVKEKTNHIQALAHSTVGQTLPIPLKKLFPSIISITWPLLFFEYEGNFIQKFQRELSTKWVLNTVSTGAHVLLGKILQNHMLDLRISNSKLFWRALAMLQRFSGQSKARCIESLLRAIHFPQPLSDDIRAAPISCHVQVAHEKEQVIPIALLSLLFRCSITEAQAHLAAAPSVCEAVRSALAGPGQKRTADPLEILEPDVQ
Chain of Peroxisome proliferator-activated receptor alpha (Homo sapiens) (Q07869 whole entry, looked up, the tested form may be a part): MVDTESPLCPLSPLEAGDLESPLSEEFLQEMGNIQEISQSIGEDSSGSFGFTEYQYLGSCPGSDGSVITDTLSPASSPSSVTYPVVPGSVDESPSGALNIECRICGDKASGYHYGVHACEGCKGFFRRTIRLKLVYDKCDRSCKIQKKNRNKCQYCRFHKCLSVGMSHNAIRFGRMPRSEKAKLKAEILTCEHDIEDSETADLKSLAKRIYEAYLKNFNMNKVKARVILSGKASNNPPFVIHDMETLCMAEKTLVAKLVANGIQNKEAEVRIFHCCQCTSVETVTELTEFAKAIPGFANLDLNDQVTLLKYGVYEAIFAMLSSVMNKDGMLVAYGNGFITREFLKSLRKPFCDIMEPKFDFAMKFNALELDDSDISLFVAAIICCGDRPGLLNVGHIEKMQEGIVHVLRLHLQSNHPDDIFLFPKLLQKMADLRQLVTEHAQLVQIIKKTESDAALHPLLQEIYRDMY
Chain of Arylsulfatase A (Homo sapiens) (P15289 whole entry, looked up): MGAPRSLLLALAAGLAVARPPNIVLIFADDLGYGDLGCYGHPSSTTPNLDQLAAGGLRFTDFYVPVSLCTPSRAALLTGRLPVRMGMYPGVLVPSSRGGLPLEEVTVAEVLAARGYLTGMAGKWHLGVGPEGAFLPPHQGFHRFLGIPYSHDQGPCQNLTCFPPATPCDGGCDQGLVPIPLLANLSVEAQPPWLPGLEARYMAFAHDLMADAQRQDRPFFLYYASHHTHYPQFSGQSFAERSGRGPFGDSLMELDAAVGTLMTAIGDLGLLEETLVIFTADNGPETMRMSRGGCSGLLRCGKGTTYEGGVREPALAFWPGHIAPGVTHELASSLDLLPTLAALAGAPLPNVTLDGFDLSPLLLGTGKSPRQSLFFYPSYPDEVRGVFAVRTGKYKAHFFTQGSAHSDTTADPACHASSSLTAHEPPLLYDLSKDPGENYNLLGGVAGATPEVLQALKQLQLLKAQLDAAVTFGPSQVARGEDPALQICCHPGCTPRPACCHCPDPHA
Chain of Tumor necrosis factor (Homo sapiens) (P01375 whole entry, looked up): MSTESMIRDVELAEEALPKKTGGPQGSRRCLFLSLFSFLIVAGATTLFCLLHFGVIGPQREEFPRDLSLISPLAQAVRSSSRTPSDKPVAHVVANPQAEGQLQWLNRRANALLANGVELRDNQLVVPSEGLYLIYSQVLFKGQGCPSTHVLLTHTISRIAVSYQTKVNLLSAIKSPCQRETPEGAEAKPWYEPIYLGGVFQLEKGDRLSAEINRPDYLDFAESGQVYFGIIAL
Chain of Nuclear receptor ROR-gamma (Homo sapiens) (P51449 whole entry, looked up): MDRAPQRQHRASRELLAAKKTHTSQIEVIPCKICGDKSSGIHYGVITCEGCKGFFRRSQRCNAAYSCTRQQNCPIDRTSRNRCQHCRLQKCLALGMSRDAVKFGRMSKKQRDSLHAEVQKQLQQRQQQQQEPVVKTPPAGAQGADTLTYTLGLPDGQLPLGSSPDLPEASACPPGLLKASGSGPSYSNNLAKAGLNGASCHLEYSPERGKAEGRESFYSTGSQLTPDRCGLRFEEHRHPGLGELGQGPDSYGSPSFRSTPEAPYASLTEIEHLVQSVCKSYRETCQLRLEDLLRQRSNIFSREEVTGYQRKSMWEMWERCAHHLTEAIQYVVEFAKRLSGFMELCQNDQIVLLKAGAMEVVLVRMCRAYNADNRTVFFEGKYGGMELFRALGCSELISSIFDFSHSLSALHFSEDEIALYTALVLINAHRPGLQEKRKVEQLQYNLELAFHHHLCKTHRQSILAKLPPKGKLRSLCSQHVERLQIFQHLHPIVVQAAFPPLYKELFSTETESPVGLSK

Cc1ccc(/C(=C\CN2CCCC2)c2ccccn2)cc1
inactive: Potency [1] | outcome [2] | Potency [3]

CN1C[C@H](C(=O)N[C@]2(C)O[C@@]3(O)[C@@H]4CCCN4C(=O)[C@H](Cc4ccccc4)N3C2=O)C[C@@H]2c3cccc4[nH]cc(c34)C[C@H]21
inactive: Potency [1] | outcome [2] | Potency [3] | outcome [4] | outcome [5] | outcome [6] | Potency [7]

CCN(CC)CCCN(c1ccccc1)C1Cc2ccccc2C1
inactive: Potency [1] | outcome [2] | Potency [3] | outcome [4] | outcome [5] | outcome [6] | Potency [7]

CCCCNC(=O)NS(=O)(=O)c1ccc(C)cc1
inactive: Potency [8] | Potency [9] | outcome [10] | activation [11] 0.474% and 1.06% | max response [12] -9.3% and -3.45% | Potency [13] | Potency [1] | outcome [2] | Potency [3] | outcome [4] | outcome [14] | outcome [15] | max response [16] 6.42% and -5.96% | outcome [5] | outcome [6] | Potency [7] | max response [17] 0.702% and 32.7%

C[C@]12CCC(=O)C=C1CC[C@@H]1[C@@H]2C(=O)C[C@@]2(C)[C@H]1CC[C@]2(O)C(=O)CO
inactive: activation [11] -0.997% | max response [12] -0.227% | Potency [1] | outcome [2] | outcome [4] | outcome [14] | max response [16] -5.48% | outcome [5] | outcome [6] | Potency [7] | max response [17] -0.251% and -12.4%

C[C@]12C=CC(=O)C=C1CC[C@H]1[C@@H]3C[C@@H](O)[C@](O)(C(=O)CO)[C@@]3(C)C[C@H](O)[C@@]12F
inactive: activation [11] 0.771% | max response [12] 4.65% | Potency [1] | outcome [2] | Potency [3] | outcome [4] | outcome [14] | max response [16] -0.0511% | outcome [5] | outcome [6] | Potency [7] | max response [17] 20.4% and -3.94%

CCC(=O)c1ccc2c(c1)N(CCCN(C)C)c1ccccc1S2
inactive: Potency [1] | outcome [2] | Potency [3] | outcome [4] | outcome [5] | outcome [6] | Potency [7]

CCN(Cc1ccncc1)C(=O)C(CO)c1ccccc1 (centres undefined)
inactive: Potency [1] | outcome [2] | Potency [3] | outcome [4] | outcome [5] | outcome [6] | Potency [7]

CC(=O)[C@@]1(O)CC[C@H]2[C@@H]3CCC4=CC(=O)CC[C@]4(C)[C@H]3CC[C@@]21C
inactive: max response [12] -2.31% | outcome [2] | outcome [4] | outcome [14] | max response [16] -7.45% | outcome [5] | outcome [6] | Potency [7]
